Inconclusive results are not listed. Active and inactive are the calls of the source. Unless noted, the call rests on the fitted dose curve; in most records, active means well fitted curve in the direction sought with a large enough effect; inconclusive means small, poorly fitted or top-dose-only effect, or another doubt; inactive means no such curve, though single readings can be large; an effect the other way counts as inactive or inconclusive.
Columns and labels:
[1] = qHTS profiling of the MIPE4 collection as inhibitors of Plasmodium falciparum (3D7) proliferation (AID 743344; call rule not given here;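 further: scaled between DMSO vehicle wells and 0.29 µM artemisinin as full inhibition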); conditions: P. falciparum 3D7 in erythrocytes, SYBR Green DNA fluorescence, 72 h; at 28.5 µM unless noted
In short: (§1)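 Erythrocytes infected with P. falciparum (0.3% parasitemia, 2.5% hematocrit) incubated with compounds 72 h at 37 C, 5% CO2. Lysis with saponin/Triton buffer containing SYBR Green I, overnight at room temperature in the dark; DNA fluorescence (485/535 nm) normalised to 0.29 uM artemisinin and DMSO.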

[2] = qHTS profiling of the MIPE4 collection as inhibitors of Plasmodium falciparum (DD2) proliferation (AID 743345; call rule not given here); conditions: P. falciparum Dd2 in erythrocytes, SYBR Green DNA, 72 h; at 28.5 µM unless noted
In short: as §1

[3] = qHTS profiling of the MIPE4 collection as inhibitors of Plasmodium falciparum (DD2) proliferation (Rep 2) (AID 743346; call rule not given here); conditions: P. falciparum Dd2 in erythrocytes, SYBR Green DNA, 72 h; at 28.5 µM unless noted
In short: as §1

[4] = qHTS profiling of the MIPE4 collection as inhibitors of Plasmodium falciparum (HB3) proliferation (AID 743347; call rule not given here;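 further: plate controls were DMSO vehicle wells for no effect and artemisinin wells for full effect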); conditions: P. falciparum HB3 in erythrocytes, SYBR Green DNA, 72 h; at 28.5 µM unless noted
In short: as §1

[5] = High-throughput drug toxicity screening in the BPDCN cell line Gen2.2 (AID 1224824; call rule not given here); conditions: Gen2.2 BPDCN cells; at 45.8 µM (top of the series) unless noted
In short: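 Gen2.2 cells, 500 per well in phenol red-free RPMI with 10% FBS, exposed to compounds 48 h at 37 C, 5% CO2; viability by CellTiter-Glo luminescence. Percent activity scaled to DMSO (100%) and 9.2 uM bortezomib final (0%).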

[6] = High-throughput drug toxicity screening in the BPDCN cell line Cal-1 (AID 1224825; call rule not given here); conditions: Cal-1 BPDCN cell viability, qHTS; at 45.8 µM (top of the series) unless noted
In short: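 Cal-1 cells, 500 per well in phenol-red-free RPMI with 10% FBS, exposed to compounds for 48 hours at 37C, 5% CO2. Viability read by CellTiter-Glo luminescence; percent activity normalized to DMSO (100%) and 9.2 uM bortezomib final (0%).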

[7] = qHTS assay for measurement of the activity of small molecule inhibitors on Zika virus induced Caspase-3 activity in human iPSC derived neural progenitor cells (hNPCs) (AID 1224857); further: % of control where 0% means no effect; nearly all actives have a fitted effect of over 65% in size
In short: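 hNPCs seeded 350 cells/well, cultured 16–20 h; compounds added 1 h before ZIKV (2 FFU/cell), 37 C 6 h. Caspase-Glo 3/7 luminescence after 30 min RT; % inhibition from induction scaled to uninfected (0%) and infected (100%) wells.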

[8] = qHTS assay for measurement of the activity of small molecule inhibitors on Zika virus induced Caspase-3 activity in human astrocytoma cells (AID 1224859);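 further: plate controls were ZIKV-infected untreated cells for no effect and uninfected cells for full effect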
In short: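 Luminescence read-out (Caspase-Glo 3/7, 30 min RT) of caspase activity in SNB-19 cells infected 6 h with ZIKV, 2 FFU/cell, after 1 h compound pretreatment; % inhibition from induction normalised to uninfected (0%) and infected (100%) wells.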

[9] = qHTS Screen of the MIPE 4.0 Collection Against Ewings Sarcoma (RDES) (AID 1259252); further: nearly all actives have a fitted effect of over 35% in size; further: potency means the concentration at half of the fitted maximal effect
In short: (§2)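 Viability screen: 48 h incubation at 37C, 95% humidity, 5% CO2 with serially titrated compound, followed by CellTiter-Glo readout.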

[10] = qHTS Screen of the MIPE 4.0 Collection Against Ewings Sarcoma (EW8) (AID 1259255); further: nearly all actives have a fitted effect of over 35% in size; further: potency means the concentration at half of the fitted maximal effect;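 on viability: 100% = DMSO-treated cells and 0% = medium-only wells without cells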
In short: as §2

[11] = qHTS profiling for inhibitors of Plasmodium falciparum (HB3) proliferation (AID 743324); conditions: Plasmodium falciparum HB3 blood-stage proliferation; at 28.7 µM (top of the series) unless noted;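 further: 100% = DMSO vehicle wells and 0% = artemisinin-treated control wells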
In short: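 P. falciparum HB3 grown in erythrocytes (0.3% parasitemia, 2.5% hematocrit final) with compound for 72 h at 37 C, 5% CO2. Parasite DNA detected by SYBR Green after saponin/triton lysis overnight; normalized to 0.29 uM artemisinin and DMSO.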

[12] = qHTS Screen of the MIPE 4.0 Collection Against Ewings Sarcoma (TC32) (AID 1259256); further: nearly all actives have a fitted effect of over 45% in size; further: potency means the concentration at half of the fitted maximal effect
In short: as §2

[13] = Identifying Small Molecule Inhibitors of Pancreatic Cancer Stem Cells (A2780, Spheroid) (AID 1259357); conditions: Potency: A2780 spheroid viability;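 further: compound exposure lasted 48 h before the ATP luminescence read; 100% = DMSO treated cells and 0% = wells without cells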
In short: (§3)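 Pre-formed 14-day tumor spheroids or adherent cells dosed and incubated 48 h, 37C, 5% CO2. Viability assessed by CellTiter-Glo.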

[14] = Identifying Small Molecule Inhibitors of Pancreatic Cancer Stem Cells (SN12C, Spheroid) (AID 1259360); conditions: Potency: SN12C spheroid viability;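 further: 100% = DMSO-treated cells and 0% = wells without cells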
In short: as §3

[15] = Identifying Small Molecule Inhibitors of Pancreatic Cancer Stem Cells (A278, Adherent) (AID 1259361);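 further: viability read after 48 h compound exposure; 100% = DMSO-treated cells and 0% = cell-free media-only wells; nearly all actives have a fitted effect of over 35% in size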
In short: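 Monolayer and spheroid cultures are compared. Spheroids form over 14 days in stem cell medium on hydrogel-coated low-attachment plates, then are exposed to compound for 48 h before CellTiter-Glo luminescence.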

[16] = Identifying Small Molecule Inhibitors of Pancreatic Cancer Stem Cells (Panc1, Adherent) (AID 1259362); conditions: Potency: viability; further: potency means the concentration at half of the fitted maximal effect;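 on viability, % of control: compound exposure lasted 48 h before the viability read; plate controls were DMSO-treated cells for no effect and cell-free media wells for full effect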
In short: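 Luminescent ATP readout (CellTiter-Glo) quantifies surviving cells after a 48 h drug incubation. Normalization uses DMSO wells as no inhibition and media-only wells as full inhibition; bortezomib served as positive control.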

Compound | parasite growth, % of DMSO control [1] | parasite growth remaining, % of DMSO control (lower = more inhibition) [2] | parasite growth, % of control (lower = inhibition) [3] | growth, % of control [4] | cell viability, % of control (lower = more cytotoxic) [5] | viability (% of control) [6] | Potency [7] | Potency [8] | Potency [9] | Potency [10] | remaining proliferation (% of control), lower = more inhibition [11] | Potency [12] | Potency [13] | Potency [14] | IC50 (viability decrease) [15] | Potency [16]
CCC[C@@H](NC(=O)[C@@H]1[C@H]2CCC[C@@H]2CN1C(=O)[C@@H](NC(=O)[C@@H](NC(=O)c1cnccn1)C1CCCCC1)C(C)(C)C)C(=O)C(=O)NC1CC1 | 9.1% | 61.2% | 19.9% | 10.3% | 48.1% | 63.1% | inactive | inactive | inactive | 16.6 µM (active) |  |  |  |  |  | 
CC(=O)Nc1cccc(-n2c(=O)n(C3CC3)c(=O)c3c(Nc4ccc(I)cc4F)n(C)c(=O)c(C)c32)c1 |  | 6.3% | 9.44% |  | 11.2% | 7.97% | inactive | inactive | 20.9 µM (active) |  | -0.298% | 23.5 µM (active) | inactive |  |  | 
COc1nc(C)cnc1NS(=O)(=O)c1cccnc1-c1ccc(-c2nnco2)cc1 | 100% | 100% | 74.5% | 100% | 379% | 142% | inactive | inactive | inactive | inactive | 91.9% | inactive |  | inactive | inactive | inactive
C[C@]12CC[C@@H]3c4ccc(O)cc4CC[C@H]3[C@H]1[C@@H](O)[C@@H](O)[C@H]2O | 5.15% | 9.25% |  | 2.52% | 218% | 44.4% | inactive | inactive | 20.9 µM (active) | inactive |  | inactive |  |  |  | 
O=C(Nc1cccc(Cl)c1)Nc1ncc(CCNc2ncnc3ccsc23)s1 | 15.2% | 67.5% | 39% |  | 122% | 20.2% | inactive | inactive | 1.18 µM (active) | 0.235 µM (active) | -0.601% | 0.296 µM (active) |  |  |  | 18.7 µM (active)
CN1CCN(c2cccc(Nc3nc4c(-c5ccc(S(C)(=O)=O)cc5)cccn4n3)c2)CC1 | 11.4% | 11.3% | 11.4% | 10.2% | 83% | 50.9% | inactive | inactive | 3.72 µM (active) | 5.9 µM (active) |  | 2.35 µM (active) |  |  |  | 
CCOC(=O)N1c2ccc(C(F)(F)F)cc2[C@@H](N(Cc2cc(C(F)(F)F)cc(C(F)(F)F)c2)C(=O)OC)C[C@H]1CC |  | 7.82% |  | 3.55% | 115% | 91.9% | inactive | inactive | 23.5 µM (active) | 20.9 µM (active) |  |  |  |  |  | 
O=C(c1ccc(F)c(F)c1Nc1ccc(I)cc1F)N1CC(O)([C@H]2CCCCN2)C1 | 11% | 11.1% |  | 4.74% | 3.78% | 2.16% | inactive | inactive | 26.4 µM (active) | 23.5 µM (active) |  | 20.9 µM (active) |  |  |  | 
Cc1ccccc1C(C(=O)NC1CCCCC1)N(C(=O)CNc1ccc(C#N)cc1)c1cccc(F)c1 (stereo unspecified) |  | 93.3% | 75.5% | 530% | 161% | 128% | inactive | inactive | inactive | inactive |  | inactive |  |  |  | 

— PubChem BioAssay (NCATS)
